Assay results from PubChem BioAssay AID1159580 (chemical genetic matrix, 2015).
Where “and” joins values, the source holds several entries; their conditions need not be identical. Identical values can stand only once. In all, about 5,500 compounds went through this assay and about 2,000 (36%) were called active. About 18% were inconclusive and are not listed. Cut-off read from the data, not from the text of the source: active = normalized growth mostly below about 0.91 (no sharp cut-off); inconclusive = no clear call, values can overlap the other calls; inactive = mostly above about 0.92. This is one part of the list.

Experiment: chemical genetic growth profiling, strain panel (AID 1159580);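 note: tested at 20 µM; growth read once vehicle control cultures reached saturation at 30 °C; 1 = growth at the plate median or of vehicle wells; lower values mean less growth of the strain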
Details: S. cerevisiae deletion strains, growth OD

Measured: normalized growth

COC(=O)/C=C/C(C)=C/C=C/C(C)=C/C=C/C=C(C)/C=C/C=C(C)/C=C/C(=O)O
inactive: locus YAL013W, strain DEP1, hits give low values 1 | locus YAL021C, strain ccr4, hits give low values 1.02 | locus YAL026C, strain drs2, hits give low values 1.02 | locus YAL030W, strain snc1, hits give low values 1.02 | locus YBL061C, strain skt5, hits give low values 1.04 | locus YBR009C, strain hhf1, hits give low values 1.02 | locus YBR021W, strain FUR4, hits give low values 1.03 | locus YBR023C, strain chs3, hits give low values 1.03 | locus YBR171W, strain sec66, hits give low values 1.03 | locus YBR229C, strain ROT2, hits give low values 1.02 | locus YBR231C, strain swc5, hits give low values 1.02 | locus YBR279W, strain paf1, hits give low values 0.988 | locus YCL011C, strain gbp2, hits give low values 1.02 | locus YCL016C, strain dcc1, hits give low values 1.02 | locus YCL029C, strain bik1, hits give low values 1.01 | locus YCL061C, strain MRC1, hits give low values 1.02 | locus YCL069W, strain vba3, hits give low values 1.02 | locus YCR088W, strain abp1, hits give low values 1.02 | locus YDL005C, strain med2, hits give low values 1.01 | locus YDL035C, strain GPR1, hits give low values 1.02 | locus YDL040C, strain nat1, hits give low values 1.01 | locus YDL074C, strain BRE1, hits give low values 1 | locus YDL101C, strain DUN1, hits give low values 1.02 | locus YDL134C, strain PPH21, hits give low values 1.04 | locus YDL185W, strain tfp1, hits give low values 1.02 | locus YDL192W, strain arf1, hits give low values 1.01 | locus YDR001C, strain nth1, hits give low values 1.03 | locus YDR069C, strain doa4, hits give low values 1.04 | locus YDR101C, strain arx1, hits give low values 0.997 | locus YDR137W, strain rgp1, hits give low values 1.05 | locus YDR150W, strain NUM1, hits give low values 1.02 | locus YDR159W, strain sac3, hits give low values 1.05 | locus YDR162C, strain NBP2, hits give low values 1.03 | locus YDR195W, strain ref2 0.993 | locus YDR297W, strain sur2, hits give low values 1.03 | locus YDR318W, strain mcm21, hits give low values 1 | locus YDR334W, strain swr1, hits give low values 1.02 | locus YDR335W, strain msn5, hits give low values 1.02 | locus YDR388W, hits give low values 0.998 | locus YDR392W, strain spt3, hits give low values 1.03 | locus YDR502C, strain sam2, hits give low values 1.01 | locus YEL003W, strain gim4, hits give low values 1.02 | locus YEL037C, strain rad23, hits give low values 1.02 | locus YEL061C, strain CIN8 (second series), hits give low values 1.01 | locus YEL061C, strain CIN8, hits give low values 1.01 | locus YER015W, strain faa2, hits give low values 1.02 | locus YER016W, strain bim1, hits give low values 1.01 | locus YER110C, hits give low values 0.989 | locus YER111C, strain swi4, hits give low values 1.02 | locus YER155C, strain BEM2 (second series), hits give low values 1.03 | locus YER155C, strain BEM2, hits give low values 0.994 | locus YER167W, strain BCK2, hits give low values 1.01 | locus YFR010W, strain ubp6, hits give low values 1.02 | locus YGL078C, strain dbp3, hits give low values 0.993 | locus YGL086W, strain mad1, hits give low values 0.986 | locus YGL167C, strain pmr1, hits give low values 1.03 | locus YGL173C, strain kem1, hits give low values 1.02 | locus YGL227W, strain vid30, hits give low values 1.03 | locus YGL240W, strain doc1, hits give low values 1.02 | locus YGL248W, strain PDE1, hits give low values 1.02 | locus YGL253W, strain hxk2, hits give low values 1.02 | locus YGR078C, strain PAC10, hits give low values 1.03 | locus YGR135W, strain pre9, hits give low values 1 | locus YGR252W, strain gcn5, hits give low values 0.983 | locus YHR013C, strain ard1, hits give low values 1.01 | locus YHR027C, strain rpn1, hits give low values 1.03 | locus YHR030C, strain SLT2, hits give low values 1.02 and 0.885 | locus YHR079C, strain IRE1 (second series), hits give low values 0.986 | locus YHR079C, strain IRE1, hits give low values 0.897 | locus YHR094C, strain hxt1, hits give low values 0.994 | locus YHR129C, strain ARP1, hits give low values 1.01 | locus YHR142W, strain chs7, hits give low values 1.03 | locus YHR200W, strain rpn10, hits give low values 1.01 | locus YIL066C, strain RNR3, hits give low values 1.03 | locus YIL073C, strain SPO22, hits give low values 1.01 | locus YIL125W, strain kgd1, hits give low values 0.997 | locus YIR030C, strain dcg1, hits give low values 0.995 | locus YJL092W, strain hpr5, hits give low values 1.03 | locus YJL095W, strain BCK1 (second series), hits give low values 1.02 | locus YJL095W, strain BCK1, hits give low values 1.04 and 0.924 | locus YJL115W, strain asf1, hits give low values 1.01 | locus YJL129C, strain trk1, hits give low values 1.02 | locus YJL134W, strain LCB3, hits give low values 1.01 | locus YJL154C, strain vps35, hits give low values 1.01 | locus YJL164C, strain tpk1, hits give low values 1.03 | locus YJL166W, strain qcr8, hits give low values 1.03 | locus YJL168C, strain set2, hits give low values 0.994 | locus YJL187C, strain SWE1 (second series), hits give low values 1.03 | locus YJL187C, strain SWE1, hits give low values 1.02
